The values below come from PubChem BioAssay (Tox21).

The source made the active and inactive calls. Unless noted, calls come from the whole dose curve; as a rule, active = well fitted curve in the direction sought with a large enough effect in the repeat runs; inconclusive = weak or mixed curves; inactive = no such curve, though single readings can be large; an effect the other way counts as inactive or inconclusive.

The nature of test [1]: qHTS assay to identify aromatase inhibitors - cell viability counter screen (AID 743084).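 Note: cells stimulated with testosterone during compound exposure; nearly all actives have a fitted effect of over 55% in size.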
In test [2] the target is Aryl hydrocarbon receptor (Homo sapiens) (UniProt P35869). As to the kind of experiment: qHTS assay to identify small molecule that activate the aryl hydrocarbon receptor (AhR) signaling pathway (AID 743085).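 Note: HG2L7.5c1 human HepG2 liver cells with stably integrated DRE-driven firefly reporter; series mostly up to about 70 µM; nearly all actives have a fitted effect of over 15% in size.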 Summed up: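 Steps: seed HepG2-AhR-luc cells; allow 5 h at 37C; pin-transfer test compound or vehicle; incubate 24 h at 37C; add viability dye (30 min, 37C) and read fluorescence; add luciferase substrate (30 min, RT) and read luminescence.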

Test [3] is described as follows: qHTS assay to identify small molecule that activate the aryl hydrocarbon receptor (AhR) signaling pathway - cell viability counter screen (AID 743086).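 Note: HepG2 liver cells carrying the AhR DRE luciferase reporter; series mostly up to about 70 µM; nearly all actives have a fitted effect of over 45% in size.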 In short, it runs like this: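 HepG2-AhR-luc (HG2L7.5c1) cells, 4000/well, were preincubated 5 h at 37C, exposed to compound in qHTS format for 24 hr at 37C, then given CellTiter-Fluor for 30 min; viability was read as fluorescence in the reporter wells.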

A short description of test [4]: qHTS assay for small molecules that induce genotoxicity in human embryonic kidney cells expressing luciferase-tagged ATAD5 (AID 651632). Note: nearly all actives have a fitted effect of over 15% in size. Summed up: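 Concentration-response screen for ATAD5 upregulation in HEK293T luciferase reporter cells; 16 hr treatment at 37C, then luminescence after 30 min with Amplite at room temperature.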
Test [5] is described as follows: qHTS assay for small molecule agonists of the p53 signaling pathway - cell viability (AID 651633; calls by dose curve; note: nearly all actives have a fitted effect of over 30% in size; note: potency is the fitted concentration of half-maximal effect). Summed up: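 p53RE-bla cells, seeded at 4,000 per well and rested 5 h at 37 C/5% CO2, received compounds in DMSO for 16 h at 37 C. CellTiter-Glo was then added, and luminescence was read after 30 min at room temperature to gauge cytotoxicity.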
The nature of test [6]: qHTS assay for small molecule disruptors of the mitochondrial membrane potential - cell viability (AID 720634; calls by dose curve;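 note: human HepG2 liver cancer cells; series mostly up to about 83 µM; nearly all actives have a fitted effect of over 20% in size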). In short, it runs like this: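 In this qHTS format, HepG2 cells plated overnight were pinned with compound, incubated 1 hr, and assayed for ATP luminescence with CellTiter-Glo after m-MPI dye addition.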
The nature of test [7]: qHTS assay to test for compound auto fluorescence at 590 nm (red) in HepG2 cells (AID 720674). In short, it runs like this:
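Intrinsic compound fluorescence in the red window (Ex/Em 540/590 nm) is measured in attached HepG2 cells exposed for 1 hr, DMSO vehicle as baseline, benchmarked to Rose Bengal sodium.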

Test [8] in a line: qHTS assay to test for compound auto fluorescence at 535 nm (green) in HepG2 cells (AID 720675).
Test [9] is described as follows: qHTS assay to test for compound auto fluorescence at 460 nm (blue) in HEK293 cells (AID 720678). Summed up:
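HEK293, 2,000 cells/well, 10% dialyzed FBS; attach 4-5 hr 37C; pin compound or DMSO; o/n 37C/5% CO2; fluorescence 405/460 nm; triamterene-equivalent units.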

A short description of test [10]: qHTS assay to test for compound auto fluorescence at 590 nm (red) in HEK293 cells (AID 720679). Summed up: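 Intensity at 540nm excitation and 590nm emission is reported as Rose Bengal sodium-equivalent autofluorescence. Measurements followed overnight exposure (37C, 5% CO2) of HEK293 cells, 2,000 per well, to 23 nL compound.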
Test [11] in a line: qHTS assay to test for compound auto fluorescence at 535 nm (green) in HEK293 cells (AID 720680).
Test [12] in a line: qHTS assay to test for compound auto fluorescence at 590 nm (red) in HEK293 cell free culture (AID 720683). Summed up: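 Tox21 10K library compounds were pinned into cell-free DMEM with 10% FBS and fluorescence was read at excitation 540 nm. Activity is expressed as Rose Bengal sodium equivalency.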
Test [13] is described as follows: qHTS assay to test for compound auto fluorescence at 590 nm (red) in HepG2 cell free culture (AID 720684). Summed up: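 Readout: intrinsic compound fluorescence at 590 nm emission after 540 nm excitation, scaled to Rose Bengal sodium. Matrix was cell-free MEM with 10% FBS; DMSO vehicle wells served as control.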
The nature of test [14]: qHTS assay to test for compound auto fluorescence at 460 nm (blue) in HepG2 cell free culture (AID 720685). Summed up: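 Cell-free plates of MEM plus 10% FBS received 23 nL compound or DMSO vehicle; blue-channel (405/460 nm) intensity scored against triamterene as reference fluorophore.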
A short description of test [15]: qHTS assay to test for compound auto fluorescence at 535 nm (green) in HepG2 cell free culture (AID 720686).
Test [16] can be described thus: qHTS assay to test for compound auto fluorescence at 460 nm (blue) in HepG2 cells (AID 720687). Summed up:
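Cells (2,000/well in MEM with 10% FBS) attached overnight at 37 C, then were exposed to compound or DMSO for 1 hr at 37 C, 5% CO2. Fluorescence read at Ex/Em 405/460 nm, expressed as triamterene-equivalent signal.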

For test [17], the target named is Glucocorticoid receptor (Homo sapiens) (UniProt P04150). Briefly: qHTS assay to identify small molecule agonists of the glucocorticoid receptor (GR) signaling pathway (AID 720691; active = well fitted activation curve with a large enough effect in the signal ratio in the repeat runs, not every such curve was filed as active; inconclusive = weak or mixed curves, or effect the other way; inactive = no such curve, though single readings can be large or run the other way; the % refers to the signal ratio). In short, it runs like this:
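Measures GR pathway activation through a GRE-beta-lactamase reporter stably integrated in HeLa cells, with 18 h compound treatment at 37 C and fluorescence detection using a FRET substrate.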

The target is the same in test [18]. Briefly: qHTS assay to identify small molecule antagonists of the glucocorticoid receptor (GR) signaling pathway (AID 720692; active = well fitted inhibition curve with a large enough effect in the signal ratio in the repeat runs, not every such curve was filed as active; inconclusive = weak or mixed curves, or effect the other way; inactive = no such curve, though single readings can be large or run the other way; the % refers to the signal ratio). In short, it runs like this:
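Tox21 10K library screened in concentration-response for blockade of dexamethasone (5 nM final)-induced GRE-bla reporter activity in HeLa cells; 18 h treatment, fluorescence read.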

Test [19] can be described thus: qHTS assay to identify small molecule antagonists of the glucocorticoid receptor (GR) signaling pathway - cell viability counter screen (AID 720693). Note: nearly all actives have a fitted effect of over 55% in size. Note: potency is the fitted concentration of half-maximal effect.
Test [20] in a line: qHTS assay for identifying genotoxic compounds that show differential cytotoxicity against isogenic chicken DT40 cell lines with known DNA damage response pathways - wild type cell line (AID 743012). Note: potency is the fitted concentration of half-maximal effect; nearly all actives have a fitted effect of over 60% in size. In short, it runs like this:
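Endpoint: CellTiter-Glo luminescence, 30 min RT. Cells: wild type DT40, 300/well. Exposure: compounds in DMSO, 40 h, 37 C/5% CO2, after ~0.5 h pre-incubation.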

Test [21] is described as follows: qHTS assay to identify small molecule antagonists of the androgen receptor (AR) signaling pathway - cell viability counter screen (AID 743033; note: nearly all actives have a fitted effect of over 45% in size).
Test [22] in a line: qHTS assay to identify small molecule antagonists of the androgen receptor (AR) signaling pathway using the MDA cell line - cell viability counter screen (AID 743041; note: nearly all actives have a fitted effect of over 45% in size). In short, it runs like this: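 qHTS viability read-out; MDA-kb2 AR-luc; R1881-stimulated; 16 h exposure at 37C, 0% CO2; CellTiter-Fluor, 30 min; fluorescence intensity.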
The target of test [23] is Estrogen receptor (Homo sapiens) (UniProt P03372). As to the kind of experiment: qHTS assay to identify small molecule antagonists of the estrogen receptor alpha (ER-alpha) signaling pathway (AID 743069; active = well fitted curve in the direction sought with a large enough effect in the signal ratio in the repeat runs, not every such curve was filed as active; inconclusive = weak or mixed curves, or effect the other way; inactive = no such curve, though single readings can be large or run the other way; the % refers to the signal ratio). Summed up: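 Screening used a UAS-driven beta-lactamase reporter integrated into HEK293 cells expressing ER-alpha, stimulated with 17beta-estradiol alongside test compounds over 18 hr at 37C; signal came from LiveBLAzer B/G FRET fluorescence.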

The target is the same in test [24]. As to the kind of experiment: qHTS assay to identify small molecule agonists of the estrogen receptor alpha (ER-alpha) signaling pathway (AID 743075; calls by dose curve; note: potency is the fitted concentration of half-maximal effect).
The nature of test [25]: qHTS assay to identify small molecule antagonists of the estrogen receptor alpha (ER-alpha) signaling pathway using the BG1 cell line (AID 743080; calls by dose curve;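 note: BG1 cells stimulated with 17beta-estradiol alongside compound; series mostly up to about 70 µM; nearly all actives have a fitted effect of over 25% in size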). Summed up: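 BG1Luc4E2, endogenous ER-alpha, 4xERE-luc; 5 d charcoal-stripped FBS, phenol red free; 24 h plating; cpd + 17beta-estradiol 21.5 h, 37 C/5% CO2; CellTiter-Fluor viability 30 min, then ONE-Glo luciferase 30 min RT.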

Test [26] in a line: qHTS assay to identify small molecule antagonists of the estrogen receptor alpha (ER-alpha) signaling pathway using the BG1 cell line - cell viability counter screen (AID 743081).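 Note: compound given together with 17beta-estradiol as the ER stimulus; series mostly up to about 70 µM; nearly all actives have a fitted effect of over 45% in size.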
A further test addresses Aromatase (Homo sapiens) (UniProt P11511). As to the kind of experiment: qHTS assay to identify aromatase inhibitors (AID 743083). Note: series mostly up to about 70 µM; nearly all actives have a fitted effect of over 55% in size.
Test [27] addresses Acetylcholinesterase (Homo sapiens) (UniProt P22303). As to the kind of experiment: Acetylcholinesterase (AChE) small molecule antagonists: enzyme-based qHTS assay with human liver microsomes (AID 1347399; calls by dose curve; note: nearly all actives have a fitted effect of over 60% in size). Particulars: Potency: qHTS inhibition; outcome: qHTS inhibition. Summed up: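 Recombinant human AChE (50 mU/mL in the enzyme mix) and human liver microsomes (0.25 mg/mL final) were preincubated with compound and NADPH (0.25 mg/mL final) for 30 min at 37 C. Acetylthiocholine/DTNB was then added; thiocholine was read colorimetrically after 10 min at room temperature.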

Test [28] can be described thus: qHTS assay for small molecules that induce genotoxicity in human embryonic kidney cells expressing luciferase-tagged ATAD5 - cell viability (AID 651634; calls by dose curve; note: nearly all actives have a fitted effect of over 25% in size). Summed up: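 15.5 hr compound or vehicle exposure of HEK293T cells expressing luciferase-tagged ATAD5 at 37C; live-cell protease activity is read by fluorescence after 30 min of CellTiter-Fluor.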
The nature of test [29]: qHTS assay for small molecule disruptors of the mitochondrial membrane potential (AID 720635). Note: potency is the fitted concentration of half-maximal effect. In short, it runs like this:
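HepG2 cells (2,000/well) attached overnight at 37C, then took compound for 1 hr at 37C, 5% CO2. Mito-MPS dye was added for 30 min; fluorescence was read at 490/535 nm (monomers) and 540/590 nm (aggregates).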

The nature of test [30]: qHTS assay for identifying genotoxic compounds that show differential cytotoxicity against isogenic chicken DT40 cell lines with known DNA damage response pathways - Rev3 mutant cell line (AID 743014). Note: potency is the fitted concentration of half-maximal effect; nearly all actives have a fitted effect of over 55% in size.
A short description of test [31]: qHTS assay for identifying genotoxic compounds that show differential cytotoxicity against isogenic chicken DT40 cell lines with known DNA damage response pathways - Rad54/Ku70 mutant cell line (AID 743015). Note: potency is the fitted concentration of half-maximal effect; nearly all actives have a fitted effect of over 60% in size.
The nature of test [32]: qHTS assay to identify small molecule antagonists of the thyroid receptor (TR) signaling pathway - cell viability counter screen (AID 743064). Note: potency is the fitted concentration of half-maximal effect; nearly all actives have a fitted effect of over 50% in size. Summed up: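 Plate GH3.TRE-Luc cells; incubate 4 h at 37 °C; add compound, then T3 to 1 nM final; incubate 23.5 h; add CellTiter-Fluor; incubate 30 min at 37 °C, 5% CO2; read fluorescence.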
The nature of test [33]: qHTS assay to identify small molecule antagonists of the thyroid receptor (TR) signaling pathway (AID 743065). In short, it runs like this:
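GH3.TRE-Luc rat pituitary cells carrying two TR response elements driving luciferase were plated for 4 h, given compound plus 1 nM T3 (final), and incubated 23.5 h at 37 C. ONE-Glo luminescence measured reporter inhibition; CellTiter-Fluor fluorescence tracked cytotoxicity.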

Test [34] can be described thus: qHTS assay to identify small molecule antagonists of the estrogen receptor alpha (ER-alpha) signaling pathway - cell viability counter screen (AID 743074; calls by dose curve).
Test [35] concerns the target Estrogen receptor (Homo sapiens) (UniProt P03372). Briefly: qHTS assay to identify small molecule agonists of the estrogen receptor alpha (ER-alpha) signaling pathway using the BG1 cell line (AID 743079). Note: potency is the fitted concentration of half-maximal effect; nearly all actives have a fitted effect of over 20% in size.
Test [36] deals with Peroxisome proliferator-activated receptor gamma (Homo sapiens) (UniProt P37231). As to the kind of experiment: qHTS assay to identify small molecule agonists of the peroxisome proliferator-activated receptor gamma (PPARg) signaling pathway (AID 743094; active = well fitted activation curve with a large enough effect in the signal ratio in the repeat runs, not every such curve was filed as active; inconclusive = weak or mixed curves, or effect the other way; inactive = no such curve, though single readings can be large or run the other way; the % refers to the signal ratio). In short, it runs like this: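 Fluorescence-based beta-lactamase readout in HEK293H PPARg UAS-bla cells after 17 h compound exposure (37C) and 1 h B/G FRET substrate incubation at room temperature.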
Peroxisome proliferator-activated receptor gamma (Homo sapiens), sequence (P37231 whole entry, looked up): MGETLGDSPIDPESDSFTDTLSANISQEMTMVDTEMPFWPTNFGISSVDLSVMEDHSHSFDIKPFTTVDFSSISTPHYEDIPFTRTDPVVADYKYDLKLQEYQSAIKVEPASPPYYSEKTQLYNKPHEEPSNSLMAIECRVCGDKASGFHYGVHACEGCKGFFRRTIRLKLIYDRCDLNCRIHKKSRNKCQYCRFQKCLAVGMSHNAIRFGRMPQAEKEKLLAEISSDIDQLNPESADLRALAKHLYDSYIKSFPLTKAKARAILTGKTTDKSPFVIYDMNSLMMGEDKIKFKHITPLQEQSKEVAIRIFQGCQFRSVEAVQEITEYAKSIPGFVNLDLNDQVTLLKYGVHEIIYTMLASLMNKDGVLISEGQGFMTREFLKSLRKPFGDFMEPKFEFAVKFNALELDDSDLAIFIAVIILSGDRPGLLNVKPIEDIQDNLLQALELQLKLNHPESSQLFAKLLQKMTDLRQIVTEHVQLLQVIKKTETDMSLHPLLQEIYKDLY

Aryl hydrocarbon receptor (Homo sapiens), sequence (P35869 whole entry, looked up): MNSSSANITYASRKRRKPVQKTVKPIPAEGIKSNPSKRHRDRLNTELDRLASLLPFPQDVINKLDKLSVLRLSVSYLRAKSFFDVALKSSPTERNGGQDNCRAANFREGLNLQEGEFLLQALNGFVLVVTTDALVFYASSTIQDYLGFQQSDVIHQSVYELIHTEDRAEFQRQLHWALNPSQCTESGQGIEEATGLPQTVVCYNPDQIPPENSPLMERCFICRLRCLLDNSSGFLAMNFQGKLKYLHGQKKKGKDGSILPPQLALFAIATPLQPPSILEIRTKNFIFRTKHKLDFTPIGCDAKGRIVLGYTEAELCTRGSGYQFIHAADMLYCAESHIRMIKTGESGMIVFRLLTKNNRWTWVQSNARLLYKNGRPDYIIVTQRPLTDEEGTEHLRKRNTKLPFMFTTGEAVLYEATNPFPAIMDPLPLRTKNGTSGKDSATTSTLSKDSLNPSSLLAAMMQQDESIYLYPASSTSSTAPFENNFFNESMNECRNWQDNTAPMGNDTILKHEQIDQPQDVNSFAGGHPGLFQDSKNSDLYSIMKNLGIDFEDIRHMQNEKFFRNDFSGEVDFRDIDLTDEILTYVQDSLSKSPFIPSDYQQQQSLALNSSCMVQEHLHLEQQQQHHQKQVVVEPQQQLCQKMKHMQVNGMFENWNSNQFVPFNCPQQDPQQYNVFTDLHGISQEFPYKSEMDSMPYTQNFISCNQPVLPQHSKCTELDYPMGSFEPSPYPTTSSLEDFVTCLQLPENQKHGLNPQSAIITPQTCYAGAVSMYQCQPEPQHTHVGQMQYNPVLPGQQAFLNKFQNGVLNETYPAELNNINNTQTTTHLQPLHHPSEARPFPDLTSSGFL
Estrogen receptor (Homo sapiens), sequence (P03372 whole entry, looked up): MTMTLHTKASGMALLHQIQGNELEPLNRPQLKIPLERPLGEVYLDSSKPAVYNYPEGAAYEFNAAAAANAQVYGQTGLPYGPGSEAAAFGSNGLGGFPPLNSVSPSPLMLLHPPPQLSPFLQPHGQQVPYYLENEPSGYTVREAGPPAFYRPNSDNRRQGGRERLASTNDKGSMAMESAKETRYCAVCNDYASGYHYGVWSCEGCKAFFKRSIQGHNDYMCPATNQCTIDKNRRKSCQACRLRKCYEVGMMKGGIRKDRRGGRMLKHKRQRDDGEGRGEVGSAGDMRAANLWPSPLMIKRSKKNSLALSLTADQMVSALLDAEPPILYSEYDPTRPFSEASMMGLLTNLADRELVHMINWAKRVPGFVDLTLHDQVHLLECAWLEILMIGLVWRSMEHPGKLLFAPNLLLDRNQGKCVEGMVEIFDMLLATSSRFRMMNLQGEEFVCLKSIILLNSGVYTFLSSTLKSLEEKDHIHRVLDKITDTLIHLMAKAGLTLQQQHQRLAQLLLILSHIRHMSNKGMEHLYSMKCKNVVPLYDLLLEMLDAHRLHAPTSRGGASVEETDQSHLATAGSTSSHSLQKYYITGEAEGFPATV
Glucocorticoid receptor (Homo sapiens), sequence (P04150 whole entry, looked up): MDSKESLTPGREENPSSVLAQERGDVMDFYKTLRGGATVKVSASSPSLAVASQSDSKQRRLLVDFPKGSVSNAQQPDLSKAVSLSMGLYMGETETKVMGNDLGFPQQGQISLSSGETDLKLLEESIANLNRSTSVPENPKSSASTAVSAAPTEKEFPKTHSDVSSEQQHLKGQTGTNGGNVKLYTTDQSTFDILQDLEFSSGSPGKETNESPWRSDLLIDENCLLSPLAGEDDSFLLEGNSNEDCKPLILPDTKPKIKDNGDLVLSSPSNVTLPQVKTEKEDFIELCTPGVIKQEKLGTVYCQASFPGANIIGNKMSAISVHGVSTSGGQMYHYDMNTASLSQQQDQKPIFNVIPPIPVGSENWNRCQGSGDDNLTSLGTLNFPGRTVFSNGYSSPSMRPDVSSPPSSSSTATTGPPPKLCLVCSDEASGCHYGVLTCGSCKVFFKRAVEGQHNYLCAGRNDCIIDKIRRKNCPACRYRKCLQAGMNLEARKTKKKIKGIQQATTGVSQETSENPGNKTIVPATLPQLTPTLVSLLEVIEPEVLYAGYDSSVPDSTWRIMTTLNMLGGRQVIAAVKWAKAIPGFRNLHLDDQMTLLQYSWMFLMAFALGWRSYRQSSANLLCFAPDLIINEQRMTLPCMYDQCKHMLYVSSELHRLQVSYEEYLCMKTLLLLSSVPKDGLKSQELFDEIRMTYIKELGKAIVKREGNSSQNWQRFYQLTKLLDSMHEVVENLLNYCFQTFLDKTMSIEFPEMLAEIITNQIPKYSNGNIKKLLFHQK
Aromatase (Homo sapiens), sequence (P11511 whole entry, looked up): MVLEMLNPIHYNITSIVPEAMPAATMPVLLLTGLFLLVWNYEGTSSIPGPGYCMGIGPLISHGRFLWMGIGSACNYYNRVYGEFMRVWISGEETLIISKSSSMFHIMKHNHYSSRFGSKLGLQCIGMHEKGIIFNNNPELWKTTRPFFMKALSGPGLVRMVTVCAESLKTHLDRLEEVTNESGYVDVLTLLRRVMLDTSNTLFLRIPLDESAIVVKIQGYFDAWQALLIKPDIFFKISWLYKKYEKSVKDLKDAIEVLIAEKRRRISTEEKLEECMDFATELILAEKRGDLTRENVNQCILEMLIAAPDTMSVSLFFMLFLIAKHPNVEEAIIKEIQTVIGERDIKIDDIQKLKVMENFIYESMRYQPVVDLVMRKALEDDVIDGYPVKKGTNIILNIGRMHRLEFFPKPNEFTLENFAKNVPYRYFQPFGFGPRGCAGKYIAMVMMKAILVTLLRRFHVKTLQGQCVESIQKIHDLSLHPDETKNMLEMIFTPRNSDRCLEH
Acetylcholinesterase (Homo sapiens), sequence (P22303 whole entry, looked up): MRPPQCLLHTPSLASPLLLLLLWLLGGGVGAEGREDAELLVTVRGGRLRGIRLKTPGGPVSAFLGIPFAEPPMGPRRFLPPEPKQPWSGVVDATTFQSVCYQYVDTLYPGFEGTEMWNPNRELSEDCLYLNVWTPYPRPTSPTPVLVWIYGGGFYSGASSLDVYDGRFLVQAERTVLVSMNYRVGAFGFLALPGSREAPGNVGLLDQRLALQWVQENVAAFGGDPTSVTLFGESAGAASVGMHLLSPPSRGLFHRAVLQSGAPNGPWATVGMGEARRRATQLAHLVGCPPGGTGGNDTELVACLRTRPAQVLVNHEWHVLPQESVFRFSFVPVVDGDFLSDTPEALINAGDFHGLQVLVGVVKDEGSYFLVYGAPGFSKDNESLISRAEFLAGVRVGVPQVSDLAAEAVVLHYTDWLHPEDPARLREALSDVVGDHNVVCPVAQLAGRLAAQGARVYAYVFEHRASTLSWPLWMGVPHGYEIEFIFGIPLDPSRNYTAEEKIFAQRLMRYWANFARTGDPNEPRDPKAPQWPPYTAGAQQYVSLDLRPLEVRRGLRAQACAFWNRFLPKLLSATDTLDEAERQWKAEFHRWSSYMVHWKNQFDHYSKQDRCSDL

Regarding `COc1cc(C[C@H](C)N)c(OC)cc1Br`, the result in test [1] and in test [2] was inactive. Also, the Potency result in [3] was “inactive”.

For `CC[C@@H](O)C(C[C@@H](C)N(C)C)(c1ccccc1)c1ccccc1`, the compound was called inactive in test [4], in test [6], in test [7], in test [8], in [9] and in test [10]. For the same compound, the compound was called inactive in test [11], in [12], in test [13], in test [14], in test [15] and in test [16]. Moreover, the compound was classed as inactive in test [17], in [22], in test [23], in test [25], in [1] and in [2]. Further, the Potency entry in test [5], in test [18], in test [19], in [21], in test [24] and in test [26] was “inactive” in each case. Also, the Potency entry (with Aromatase (Homo sapiens); in test [3]) was “inactive” each time. Moreover, the Potency in [20] is 55.1 µM (active).

For the compound `CCN(CC)CCCC(C)Nc1c2ccc(Cl)cc2nc2ccc(OC)cc12` (centres undefined), the Potency entry in [27] was “inactive”.

Regarding `CC/C(=C(/c1ccc(O)cc1)c1ccc(OCCN(C)C)cc1)c1ccccc1`, in [27], the Potency entry is “inactive”.

As to `C#C[C@]1(OC(=O)CCCCCC)CC[C@H]2[C@@H]3CCC4=CC(=O)CC[C@@H]4[C@H]3CC[C@@]21C`, the compound was classed as inactive in test [4], in [6], in test [7], in [8], in [9] and in [10]. The call in test [11], in [12], in test [13], in test [14], in test [15] and in test [16] was inactive. Moreover, the result in [22], in [1], in [2] and in test [36] was inactive. The Potency in test [5] was 29.8 µM (active); in test [29], 8.41 µM (active); in test [19], 21.3 µM (active); in [20], 2.66 µM (active); in test [30], 5.96 µM (active); in test [31], 5.96 µM (active). For the same compound, the Potency is 11.9 µM (active) in test [32]; 11.9 µM (active) in [33]; 19 µM (active) in test [34]; 338 nM [inconclusive] (active) in test [24]; 596 nM (active) in test [35]. The Potency result (in test [28]; in test [21]; in [26]; in the test with Aromatase (Homo sapiens); in test [3]) was “inactive” throughout.
